# Compounds with a hit are over-represented: about 2% of the library has one in this group of screens.
# FUS suppressor = suppressors of FUS proteinopathy in yeast. S. cerevisiae FUS-expressing, growth rescue, OD600, 24 h. Potency, µM (titrated, usually from 76.6 µM), actives largely listed as activators. 0.24% of 390,000 active. AID 1347120; also: nearly all actives have a fitted effect of over 55% in size
#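 Steps: raffinose overnight preculture; dilution to OD 0.005 in 2% galactose minimal medium; compound addition (concentration series); 24hr at 30C, 99% humidity; absorbance read at 600 nm.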
# Abeta rescue = compounds reversing amyloid beta toxicity in yeast; 0.063% of 410,000 active; yeast expressing A-beta42, growth rescue, OD600, 48 h; response scale: 0% DMSO, 100% iron-clioquinol control; Potency, µM (series often up to 46.1 µM), most hits filed as activators; also: nearly all actives have a fitted effect of over 55% in size
#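 Growth rescue measured by 600 nm absorbance after 48 h yeast culture at 30 C with compound. Values normalized between DMSO and an equimolar ferric chloride plus clioquinol control.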
# aSyn rescue = alpha-synuclein toxicity inhibition in yeast. Yeast expressing alpha-synuclein, growth rescue, BacTiter-Glo, 24 h. Potency, µM (highest dose often 46.1 µM), most hits filed as activators. 0.14% of 370,000 active; also: nearly all actives have a fitted effect of over 65% in size
#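 Galactose-induced alpha-syn yeast (OD600=0.02, raffinose-pregrown) + pinned cpd, 24 hr, 30 deg C; growth by BacTiter-Glo luminescence. Growth restoration scores as activation.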
# TDP-43 yeast inh = TDP-43 toxicity inhibition in yeast; TDP-43 expressing yeast growth rescue, BacTiter-Glo, 24 h; Potency, µM (top dose mostly 46.1 µM), most hits filed as activators; 1.8% of 410,000 active; also: nearly all actives have a fitted effect of over 50% in size
#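 Yeast cells expressing TDP-43 under galactose induction are exposed to compounds for 24 hr at 30 deg C. BacTiter-Glo luminescence measures growth, so protective compounds score as activators.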
# GRP78 ERSR act = ER stress response induction in glioma; U87-MG GRP78 promoter luciferase reporter, 16 h; Potency, µM, usual class: activators; 0.02% of 420,000 active; also: series mostly up to about 76 µM; nearly all actives have a fitted effect of over 35% in size
#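 Stably transfected U87-MG glioma cells carrying a GRP78-based luciferase sensor; 16 h compound incubation. Luminescence end-point read 10 min after Bright-Glo addition at room temperature.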
# MBNL1 CUG block = blocks human MBNL1 binding to CUG repeat RNA; Q9NR56; TR-FRET MBNL1-His/biotin-(CUG)12 binding, 665/545 ratio; Potency, µM (titrated, usually from 57.5 µM), hits mostly inhibitors; 0.036% of 280,000 active; AID 2675; active = well fitted inhibition curve with a large enough effect in the signal ratio, with a control signal flat, not every such curve was filed as active; inconclusive = small, poorly fitted or top-dose-only effect, or effect the other way, or a change in a side signal; inactive = no such curve, though single readings can be large or run the other way; the % refers to the signal ratio
# Target sequence (Q9NR56 whole entry, looked up): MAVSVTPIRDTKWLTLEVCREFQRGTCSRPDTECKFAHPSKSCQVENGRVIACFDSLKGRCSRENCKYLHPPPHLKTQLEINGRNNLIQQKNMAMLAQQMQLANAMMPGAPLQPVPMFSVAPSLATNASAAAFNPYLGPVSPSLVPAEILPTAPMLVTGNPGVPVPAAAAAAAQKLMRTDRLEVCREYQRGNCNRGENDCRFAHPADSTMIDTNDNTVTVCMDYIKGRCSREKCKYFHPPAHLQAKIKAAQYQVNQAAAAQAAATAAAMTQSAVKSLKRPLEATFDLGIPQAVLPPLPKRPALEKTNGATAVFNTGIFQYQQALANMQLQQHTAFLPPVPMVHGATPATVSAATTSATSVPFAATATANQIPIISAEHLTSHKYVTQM
#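 TR-FRET between His-tagged MBNL1 and biotin-(CUG)12 RNA, detected with Tb anti-His antibody (0.055 ng/ul) and streptavidin-XL665 (5 nM), 60 min at room temperature. Compounds titrated 92 nM to 58 uM; 665/545 nm ratio normalized to buffer and complex controls.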
# Hits are given with their value; . = inactive; ? = inconclusive; / = no result given; ! = a repeat was not active; [ ] = remark or other dose. Unless noted, calls follow the shape of the dose curve; as a rule, active = well fitted curve in the direction sought with a large enough effect; inconclusive = small, poorly fitted or top-dose-only effect, or another doubt; inactive = no such curve, though single readings can be large; an effect the other way counts as inactive or inconclusive.
SMILES,FUS suppressor,Abeta rescue,aSyn rescue,TDP-43 yeast inh,GRP78 ERSR act,MBNL1 CUG block
COc1cccc(C(=O)NCc2nc(-c3cccc(NC(=O)c4ccoc4C)c3)oc2C)c1,/,/,/,/,.,/
CCN1CCCC1CNC(=O)c1cnn(-c2nccc(-c3ccccc3OC)n2)c1-c1ccco1 (configuration not stated),/,/,/,/,.,/
CC(C)(C)C1CCc2nc(NC(=O)Cc3cn4ccsc4n3)sc2C1 (configuration not stated),?,.,.,16µM,.,.
CCOC(=O)COc1cc(Br)c(/C=N/Nc2ccccc2)cc1OC,.,.,.,.,35.5µM,.
CCCS(=O)(=O)NCc1c(C)ncc2c1CCN(C(=O)c1c(F)ccc(F)c1F)C2,/,/,/,/,.,/
COc1ccccc1NC(=O)CSc1nccc(-c2ccco2)n1,.,.,.,16µM,.,/
O=C(c1ccco1)N1N=C(c2ccccc2O)CC1c1cccs1 (configuration not stated),.,.,.,35µM,.,/
Cc1ccc(Sc2ncccc2[N+](=O)[O-])cc1,.,.,.,?,.,?
O=C(NCC1CCC2(CCN(Cc3cccc(-c4ccco4)c3)CC2)O1)c1ccccc1 (configuration not stated),/,/,/,/,.,/
CC(=O)Nc1ccc(S(=O)(=O)N(CC(=O)O)Cc2ccccc2)cc1,.,.,.,.,.,.
COC(=O)N1C(=O)[C@@](Cc2ccccc2)(c2ccccc2)N1C(=O)OC,.,.,.,?,.,.
Nc1nc(N)nc(-c2ccc(Cl)c(Cl)c2)n1,.,.,.,22µM,.,/
Cc1ccc(C)c(S(=O)(=O)N2CCNCC2)c1,.,.,.,.,.,.
CCOC(=O)Cc1csc(NC(=O)COc2ccccc2OCC)n1,.,.,/,11µM,.,.
Cc1ccc(S(=O)(=O)NC(=O)c2cc(C)n(-c3ccccc3)c2C)cc1,.,.,.,?,.,.
CCN1CCCC1CN(Cc1cc2cc(C)cc(C)c2[nH]c1=O)C(=O)Nc1ccccc1OC (configuration not stated),31.6µM,.,.,.,.,.
Cc1cccc(OCCSc2nnc(-c3ccoc3C)n2C)c1,.,.,.,18µM,.,.
COc1ccc(NC(=O)CSc2c3c(nc4cc(Cl)ccc24)CCCC3)cc1OC,/,.,.,.,.,.
CCOc1cccc2sc(N3CCN(C(=O)C(C)(C)C)CC3)nc12,.,.,/,11.2µM,.,/
CCC(C)[C@H](NC(=O)OC(C)(C)C)C(=O)N[C@@H](Cc1ccccc1)C(=O)OC (some centres not stated),.,/,/,/,/,/
Cc1cccc(N2CCN(C(=O)C3CCN(c4ncnc5c4nc4n5CCCCC4)CC3)CC2)c1C,32µM!,.,.,?,.,.
COc1ccc(C2CC(=O)N(Cc3ccc(F)cc3)c3ccccc3S2)cc1 (configuration not stated),.,.,.,16µM,.,/
Clc1cccc(Cc2c(-c3cccc(Cl)c3)nc3ccc(Br)cn23)c1,.,.,.,35.5µM,.,/
Cc1cccc(OCCSc2nncn2C)c1,.,.,.,.,.,.
COCCCN1C(=O)[C@H](CC(=O)NCc2cccc3ccccc23)[C@]2(C(=O)OC)CCCCC=C12,.,/,/,/,/,/
SMILES,FUS suppressor,Abeta rescue,aSyn rescue,TDP-43 yeast inh,GRP78 ERSR act,MBNL1 CUG block
Cc1cccnc1Nc1nc(-c2ccccn2)cs1,.,.,?,?,.,.
CCCCSc1nc(NCc2ccco2)c2c3c(sc2n1)COC(C)(C)C3,.,.,.,?,.,.
O=C(c1ccc(COc2c(F)c(F)cc(F)c2F)o1)N1CCN(c2ccccc2)CC1,.,.,.,22.4µM,.,.
O=C1ON=C(c2ccccc2)/C1=C/c1ccccc1,.,.,?,?,.,.
CC(C)CCNC(=O)/C=C/c1ccc(Br)cc1,/,.,.,22µM,.,.
O=C(NC1CCCCC1)c1cccc2c(-c3ccc(F)c(F)c3)coc12,.,.,.,?,.,/
Cc1ccc(C)c(S(=O)(=O)N2C(=S)NC(=O)C2CC(C)C)c1 (configuration not stated),.,.,?,25.1µM,.,.
Cc1ccc(-c2cc(C(=O)N/N=C/c3cccnc3)c3ccccc3n2)cc1C,?,.,.,22µM,.,/
COc1ccc(OC)c(-c2csc(NC(=O)Cc3ccccc3F)n2)c1,.,.,.,?,.,.
O=C1N(CCCO)CCC12CCCCC2,.,/,/,/,/,/
COc1cccc(NC(=O)CN(C)CC(=O)Nc2ccc(Cl)cc2[N+](=O)[O-])c1,.,.,.,18µM,.,?
CCOc1ccc(C(=O)NCC(=O)OCc2c(F)cccc2Cl)cc1,/,.,.,22µM,.,/
COC(=O)[C@]12C[C@H](CC(=O)N3CCN(C(=O)C4CC4)CC3)C(=O)N(Cc3ccco3)C1=C[C@H](C1CCCC1)O[C@@H]2C,.,/,/,/,/,/
O=C1c2ccccc2N2C(=O)c3ccccc3[C@H]2N1c1ccccc1,.,.[9.22 µM],.,20µM,.,.
C=Cc1ccc(C2=CC(=O)C[C@H](c3ccc(OC)cc3)C2)cc1,.,.,.,.,.,/
O=C(C(=O)N1CCN(c2ccccc2Cl)CC1)c1c[nH]c2ccccc12,.,/,18µM,22µM,.,.
COC(=O)C1=NN(C(=O)c2cccc(Br)c2)C(O)(c2ccc(Cl)cc2)C1 (configuration not stated),.,.,17.8µM,?,.,.
Cc1ccc(-c2cc(O)cc3sc(=O)oc23)cc1C,.,/,.,11µM,.,.
COc1ccc(C(O)c2nc(-c3cccc(C(=O)O)c3)cs2)cc1 (configuration not stated),.,.,.,.,.,/
O=C(Cc1cccc(C(F)(F)F)c1)OCN1C(=O)c2ccccc2C1=O,.,.,.,35µM,.,.
CC(=O)N1CCn2c3ccc(C)cc3c3cccc1c32,.,.,.,14.1µM,.,.
O=C(c1ccncc1)N1CCC(Oc2cccnc2)CC1,.,/,/,/,/,/

# Bioassay records: PubChem BioAssay, National Center for Advancing Translational Sciences (NCATS)
